The text below walks through data of PubChem BioAssay AID1117319 (Southern Research Institute, 2015).

SMILES strings stand for the structures. Where “and” joins values, the source holds several entries; their conditions need not be identical. Equal values may be shown once. About 1,500 (0.58%) of roughly 260,000 compounds were called active. Not shown: some 5% with an inconclusive outcome. A selection follows. Measured potencies and affinities stand elsewhere. Values without a mark were called inactive.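 How the source made its calls: active means inhibition above a set limit at one or more doses, reproduced on every date tested; inconclusive means results disagree between test dates, or hit never tested in dose response; inactive means the rest.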

This assay deals with Virion infectivity factor (Human immunodeficiency virus type 1 group M subtype B (isolate BH10)) + Virion infectivity factor (Human immunodeficiency virus type 1 group M subtype B (isolate BRU/LAI)) + Virion infectivity factor (Human immunodeficiency virus type 1 group M subtype B (isolate PCV12)) + Virion infectivity factor (Human immunodeficiency virus type 1 group M subtype B (isolate HXB2)) + DNA dC->dU-editing enzyme APOBEC-3G (Homo sapiens) (UniProt P69720+P69721+P69722+P69723+Q9HC16). Put plainly: HIV-1 Vif–A3G interaction blockers – biochemical, TR-FRET, GST-Vif 1-94, biotin-A3G peptide, dose response retest, primary screen (AID 1117319).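 Further: Vif residues 1-94 fused to GST binding biotinylated APOBEC3G peptide 110-148; 0% = full assay without inhibitor and 100% = GST in place of GST-Vif.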 The conditions noted are these: TR-FRET GST-Vif / biotin-A3G peptide binding; stronger effect = higher value.
Broadly, the inhibition is the change of the read-out against control, counted positive when it falls. As to `CC(=O)c1ccc(N2CCN(C(=O)c3ccc(OCc4c(C)noc4C)cc3)CC2)cc1`, the inhibition was -23.2%.

Turning to `CCn1c(SCC(=O)NNC(=O)Cc2ccccc2)nnc1-c1ccccc1`, the inhibition was 6.74%.

In the case of `CNc1ccc(OC)cc1-n1cnc(-c2ccc([N+](=O)[O-])cc2)c1`, the inhibition is -2.92%. The same measure for `O=C(NCc1ccccn1)/C(=N/O)c1ccccc1`: 1.42%; for `O=C(NCc1ccccn1)C(=O)NCc1ccccn1`: 5.11%; for `Cn1nc(C(C)(C)C)cc1C(=O)NCc1ccc2c(c1)OCO2`: 5.42%.

In the case of `O=C1N/C(=C/c2cccn2-c2ccccc2)C(=O)N1Cc1ccccc1F`, the inhibition is 0%. Consider `N#C/C(=C/c1cccn1-c1cccc(C(=O)O)c1)c1ccc(F)cc1`, for which the inhibition is 0.42%. The same measure for `O=C(O)c1ccc(COc2ccc3ccccc3c2/C=C2/NC(=O)N(c3ccccc3)C2=O)cc1`: 24.9%. The same measure for `Cc1c(C(=O)O)cccc1-c1ccc(/C=C2/NC(=O)N(c3ccccc3)C2=O)o1`: 18.3%; for `O=C(O)c1cc(-c2ccc(/C=C3\NC(=O)N(c4ccccc4)C3=O)o2)ccc1Cl`: 25.2%. For the molecule `O=C(O)c1ccc(COc2ccccc2/C=C2/NC(=O)N(c3cccc(Cl)c3)C2=O)cc1`, the inhibition was 32.2%. For the molecule `N#CC(C#N)=Cc1cccn1-c1ccc(S(N)(=O)=O)cc1`, the inhibition is -2.79%. Under `O=C(O)c1cccc(-n2cccc2/C=C2/NC(=O)N(c3ccc(Cl)cc3)C2=O)c1` stands -7.27%; under `Cn1c(C(=O)NCc2cccs2)cc2oc3ccccc3c21`, 2.73%; under `O=C(NC1(C(F)(F)F)NC(=O)N(CC2CCCCC2)C1=O)c1ccco1` (stereo not given), 9.27%. Under `CCN(C(=O)c1cn(C)c(=O)c2ccccc12)c1ccccc1F` stands -11.6%; under `Cn1cc(CCNCc2cn[nH]c2-c2ccc(-c3ccccc3)cc2)cn1`, -3.24%; under `CC(C)Cc1cc(C(=O)O)c2ccccc2n1`, 5.6%. In the case of `CCn1c(Cc2ccccc2)nnc1SCC(=O)Nc1ccc(C)cc1`, the inhibition is -8.39%. The same measure for `CCc1ccccc1NC(=O)Cc1cn(C)c2ccccc12`: -13.9%; for `CC(C)c1ccc(NC(=O)Cc2cn(C)c3ccccc23)cc1`: 4.75%. As for `Cc1ccc(-c2nnn(CC(=O)N(c3ccccc3)C(C(=O)NC3CCCC3)c3ccco3)n2)o1` (stereo not given), the inhibition is -1.78% and -5.18%. In the case of `Cc1ccc(N(C(=O)Cn2nnc(-c3ccc(C)o3)n2)C(C(=O)NC2CCCC2)c2ccco2)cc1` (stereo not given), the inhibition is 1.99% and -5.57%. Consider `COCCN(Cc1ccc(C)c(Br)c1)C(=O)Cn1cnc(S(=O)(=O)N2CCCC2)c1`, for which the inhibition is 27.4%. For the molecule `CN(C)C(CNC(=O)c1ccccc1C(F)(F)F)c1ccco1` (stereo not given), the inhibition was 19%. As for `CC(C)CCNC(=O)c1cccnc1Sc1ccccc1`, the inhibition was -0.39%. As for `Cc1ccc(C(C)C)cc1OCCCCN1CCCC1`, the inhibition is -6.06%.

For `Cc1ccc(S(=O)(=O)NC(=O)Nc2c(C)cccc2C)cc1`, the inhibition is -2.09%. Under `CCOC(=O)/C=C1\SCC(=O)N1CC(=O)NC(C)c1ccccc1` (stereo not given) stands -4.1%; under `CCOC(=O)/C=C1\SCC(=O)N1CC(=O)NC(C)C`, 0.13%; under `O=C(CSc1nc2ccccc2n1Cc1ccccc1)N/N=C/c1ccccc1C(=O)O`, -4.24%. Under `C=CCC[C@H](Cc1ccc(F)cc1)C(=O)OC[C@@H](C)NC(=O)[C@H](CC=C)CC(=O)N(CCO)Cc1ccccc1` stands 0.83%; under `COc1ccc(OC)c(Nc2nc(C3CC3)nc3c2nnn3Cc2ccccc2)c1`, -2.66%. On to `COc1ccc(OC)c(-c2csc(NC(=O)c3ccc(OCC4CCCO4)cc3)n2)c1` (stereo not given), for which the inhibition was 6.81%. Under `C=CCNC(=O)C1COc2ccccc2O1` (stereo not given) stands -12.5%; under `O=C(NC(=S)N1CCCc2ccccc21)c1ccc(Cl)cc1`, -35.9%; under `O=C(c1coc(=O)c(Br)c1)N1CCOCC1`, 24.5%. The same measure for `O=C(c1ccc(Br)cc1)N1CCCc2ccccc21`: 4.85%.

Take `COc1ccccc1N1CCN(C(=O)c2coc(=O)c(Br)c2)CC1`: the inhibition was 27.6%. In the case of `O=C(NC(=S)N1CCCc2ccccc21)c1ccc(Br)cc1`, the inhibition is -10.8%. With `O=C(c1cccc(Br)c1)N1CCCc2ccccc21`, the inhibition was 4.68%. The same measure for `O=C(c1ccc(=O)[nH]c1)N1CCCc2ccccc21`: 0.97%; for `O=C(c1ccccc1)N1CCCc2ccccc21`: 16.3%. On to `CSC1=C(C#N)C(c2sccc2C)CC(=O)N1` (stereo not given), for which the inhibition was -3.4%. As to `C[C@@H]1CCC[C@H](C)N1Cc1nc(Cc2ccccc2Cl)no1`, the inhibition is -1.65%. Under `Oc1cccc(/C=N/n2c(C3CCCCC3)n[nH]c2=S)c1` stands 2.47%. As to `CC(=O)c1c(C)[nH]c(C(=O)CSc2ccc(F)cc2)c1C`, the inhibition was 29.5%. Under `CCOC(=O)N1CCN(C(=O)C2CCCCC2)CC1` stands -1.05%; under `CCOc1ccsc1C(=O)OC`, 5.88%. Under `CC1(C)CC(=O)C(C=NCCO)=C(O)C1` stands -1.68%; under `O=C(CNC(=O)c1ccc(Cl)cc1)OCN1C(=O)c2ccccc2C1=O`, -9.8%. As for `CCC(C)(C)n1nnnc1C(c1ccc2ncccc2c1)N1CCN(c2nc3ccccc3s2)CC1` (stereo not given), the inhibition is -9.25% and 0.75%. `CCC(C)(C)n1nnnc1C(c1ccc2ncccc2c1)N1CCCCCC1` (stereo not given): the inhibition is 2.63%. The same measure for `CCOC(=O)C(=O)NC(C)c1ccccc1` (stereo not given): 1.23%. The same measure for `N#CC(C#N)=C1C(=O)N(CCN2CCOCC2)c2ccccc21`: 19.1%.

Take `COc1cc(CNCCc2ccccc2)ccc1OCc1ccc(Cl)nc1`: the inhibition is 2.97%.

As to `COc1ccc(CCNCc2ccc(OCc3ccc(Cl)nc3)c(OC)c2)cc1OC`, the inhibition is 5.39%.

In the case of `CCOc1cccc2sc(N(CCCN(C)C)C(=O)c3ccc(S(=O)(=O)N4CCCCCC4)cc3)nc12`, the inhibition was -5.19%. Regarding `O=C(Nc1ccc(NS(=O)(=O)c2ccccc2)cc1)c1ccccc1Cl`, the inhibition is 9.4%.
